Source: PubChem BioAssay (NCATS)
Records with an inconclusive call do not appear. Active and inactive are the calls of the source. Calls follow the shape of the dose curve; as a rule, active = well fitted inhibition curve with a large enough effect; inconclusive = small, poorly fitted or top-dose-only effect; inactive = flat fitted curve, though single readings scatter.

Assay: Drug repurposing screens with cells derived from glioblastoma tumor samples (AID 1345199); also: nearly all actives have a fitted effect of over 40% in size
Settings: GBM patient neurospheres viability, ATP luminescence, 48 h
Description: CD133+ cells were isolated from GBM patient biopsies and cultured as neurospheres. Neurospheres from four patients were used to screen the NCATS pharmaceutical collection (NPC) library of approved drugs and bioactive compounds. […] The neurospheres were incubated with drugs for 48 hours in 1536-well format, then assayed with an ATP content cell viability assay. […] These hits were cherry picked to confirm activity in the four original GBM lines screened plus three other slower growing GMB lines (unable to yield enough cells for a full primary screen). Variable activities of the confirmed primary hits in the different GBM patient lines were observed. The patient line 206 responded to the greatest number of compounds and line 923 responded to the least amount of active compounds.

[1] = at 45.9 µM (top of the series), tumour line B
[2] = at 45.9 µM (top of the series), tumour line D
[3] = at 46.1 µM (top of the series), tumour line C
[4] = at 46 µM (top of the series), tumour line A
% is scaled to controls: 0 for no effect and ±100 for the full control effect; potency is read from the fitted curve at half-maximal effect.

C[N+]1([O-])[C@@H]2CC[C@H]1CC(OC(=O)C(CO)c1ccccc1)C2 (some centres not stated)
inactive: activity, negative = cell killing (at 20 µM (top of the series), tumour line C) -19.4% | activity, negative = cell killing (at 21.2 µM (top of the series), tumour line B) -4.66% | activity, negative = cell killing (at 21.2 µM (top of the series), tumour line D) -20.9% | activity, negative = cell killing (at 21.3 µM (top of the series), tumour line A) -44.8% | activity, negative = cell killing [1] -7.07% | activity, negative = cell killing [2] 8.25% | activity, negative = cell killing [3] 21.1%

CCCCCCCCCC(=O)O[C@H]1CC[C@H]2[C@@H]3CCC4=CC(=O)CC[C@]4(C)[C@H]3CC[C@]12C
inactive: activity, negative = cell killing [1] -12.8% | activity, negative = cell killing [2] -20.9% | activity, negative = cell killing [3] -14.9%
active: Potency (tumour line A) 15800 nM

FC(F)OC(F)(F)C(F)Cl (configuration not stated)
inactive: activity, negative = cell killing [1] -9.16% | activity, negative = cell killing [2] 6% | activity, negative = cell killing [4] -21% | activity, negative = cell killing [3] -2.93%

[S]=[Sb](=[S])[S][Sb](=[S])=[S]
inactive: activity, negative = cell killing [1] -4.98% | activity, negative = cell killing [2] -5.67% | activity, negative = cell killing [4] -28.3% | activity, negative = cell killing [3] -1.84%

O=c1[nH]cc(N(CCCl)CCCl)c(=O)[nH]1
inactive: activity, negative = cell killing [1] -11% | activity, negative = cell killing [2] -17.9% | activity, negative = cell killing [3] -21.9%

CN1[C@H]2CC[C@@H]1[C@@H](C(=O)O)[C@@H](OC(=O)c1ccccc1)C2
inactive: activity, negative = cell killing [1] -13.9% | activity, negative = cell killing [2] -11.4% | activity, negative = cell killing [4] -27% | activity, negative = cell killing [3] -10.2% | activity, negative = cell killing (at 99.2 µM (top of the series), tumour line C) -6.57% | activity, negative = cell killing (at 108 µM (top of the series), tumour line A) -26.2% | activity, negative = cell killing (at 108 µM (top of the series), tumour line B) -7.59% | activity, negative = cell killing (at 108 µM (top of the series), tumour line D) -7.94%

CCC1(c2ccccc2)C(=O)NC(=O)N(C)C1=O (configuration not stated)
inactive: activity, negative = cell killing [1] -7.4% | activity, negative = cell killing [2] -10.2% | activity, negative = cell killing [4] -23% | activity, negative = cell killing [3] 7.87%

O=Cc1ccco1
inactive: activity, negative = cell killing [1] -3.46% | activity, negative = cell killing [2] 2.23% | activity, negative = cell killing [4] -6.89% | activity, negative = cell killing [3] -7%

Oc1cccc[c]1[Hg][Cl]
inactive: activity, negative = cell killing [3] -98.2%
active: Potency (tumour line A) 398 nM | Potency (tumour line B) 562 nM | Potency (tumour line D) 1000 nM
